According to PubChem BioAssay (NCI):
Compounds without any hit were thinned out: in the full panel of roughly 83,000, 20% have a hit.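 Plates (96-well) were seeded with cells, treated with compound at one concentration, and incubated for 48 hours before percent growth was determined.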 Unmarked numbers belong to inactive results. Activity calls are given as the source filed them. The calls were made as follows: active = growth percent below 10; inactive = the rest.

How the values were obtained:
Assay in all cases: NCI-60 one-dose screen, 48 h (100 = growth as untreated, 0 = no growth, -100 = all killed)
Details in all cases: 10 µM unless noted
[1] = system: SR leukemia
[2] = system: RPMI-8226 leukemia
[3] = system: OVCAR-8 ovarian
[4] = system: OVCAR-5 ovarian
[5] = system: SK-OV-3 ovarian
[6] = system: IGROV1 ovarian
[7] = system: OVCAR-3 ovarian
[8] = system: HS 578T breast
[9] = system: NCI/ADR-RES ovarian
[10] = system: OVCAR-4 ovarian

O=c1nc(-c2ccccc2)c2cc(-c3ccc(C(F)(F)F)nc3)ccc2[nH]1
growth [1]: 93.2% | growth [2]: 91.3% | growth [3]: 106% | growth [4]: 97.6% | growth [5]: 105% | growth [6]: 111% | growth [7]: 96% | growth [8]: 95.7% | growth [9]: 98.4%

CN1CCN(Cc2ccc(NC(=O)c3cncc(C#Cc4cnc(N)c5ncccc45)c3)cc2C(F)(F)F)CC1
growth [1]: 12.4% | growth [2]: 19.5% | growth [3]: -29% (active) | growth [4]: -26.5% (active) | growth [5]: 2.59% (active) | growth [6]: -50.8% (active) | growth [7]: 15.3% | growth [8]: -30.3% (active) | growth [9]: -55.3% (active)

Cc1ncc(C(=O)Nc2ccc(CN3CCN(C)CC3)c(C(F)(F)F)c2)cc1C#Cc1cnc(N)c2ncccc12
growth [1]: -33.9% (active) | growth [2]: -26.2% (active) | growth [3]: -24.7% (active) | growth [4]: 49.8% | growth [10]: -6.15% (active) | growth [5]: 0.896% (active) | growth [6]: 10.4% | growth [8]: 24.2% | growth [9]: 33.2%

CN(Cc1cnc2nc(N)nc(N)c2n1)c1ccc(C(=O)NC(CCC(=O)O)C(=O)O)cc1Br (stereo not drawn)
growth [1]: 34.1% | growth [2]: 54.3% | growth [3]: 45.5% | growth [4]: 27.7% | growth [10]: 75% | growth [5]: 45.3% | growth [6]: 40.9% | growth [8]: 96.7% | growth [9]: 38.4%

CN1C(=O)/C(=C/c2ccc(C(=O)Nc3ncc(Cc4cccc(Cl)c4)s3)cc2)SC1=S
growth [1]: 85.2% | growth [2]: 60.8% | growth [3]: 64.1% | growth [4]: 61.8% | growth [10]: 52.9% | growth [5]: 72.1% | growth [6]: 61.9% | growth [8]: 74.6% | growth [9]: 56.9%

CCc1n(Cc2ccc3ccccc3n2)cc[n+]1Cc1ccc2ccccc2n1
growth [1]: 30.2% | growth [2]: -1.65% (active) | growth [3]: 27.1% | growth [4]: 43.2% | growth [10]: 14.5% | growth [5]: 33.4% | growth [6]: 30% | growth [8]: 44.8% | growth [9]: 104%

CCNC(=O)Oc1ccc(/C(=C(/CC)Cc2ccccc2)c2ccc(OCCN3CCCC3)cc2)cc1
growth [1]: 75.5% | growth [2]: 77.7% | growth [3]: 94.1% | growth [4]: 94.6% | growth [5]: 88.5% | growth [6]: 91.5% | growth [7]: 96.9% | growth [8]: 93.5% | growth [9]: 97.9%

COc1cc(C(=O)c2c(-c3ccccc3)oc3c(OC)cccc23)cc(OC)c1OC
growth [1]: 6.57% (active) | growth [2]: 17.6% | growth [3]: 17.2% | growth [4]: 39.8% | growth [10]: 32.3% | growth [5]: 44.2% | growth [6]: 12.3% | growth [8]: 2.09% (active) | growth [9]: 11.9%

CCOC(=O)c1c(C)c2c(n1Cc1ccccc1)CSCC2=O
growth [1]: -2.43% [100 µM] (active) | growth [2]: -5.25% [100 µM] (active) | growth [3]: 17.7% [100 µM] | growth [4]: 33.6% [100 µM] | growth [10]: 11.8% [100 µM] | growth [5]: 19.8% [100 µM] | growth [6]: 32.6% [100 µM] | growth [8]: 46.8% [100 µM] | growth [9]: -5.65% [100 µM] (active)

O=S(=O)(NCCNc1nccc(-c2c(-c3cccc(O)c3)nc3occn23)n1)c1ccc(Br)cc1
growth [1]: 7.33% (active) | growth [2]: 29.8% | growth [3]: 31.3% | growth [4]: 51% | growth [5]: 29.4% | growth [6]: 4.48% (active) | growth [7]: 36% | growth [8]: 21.8% | growth [9]: 99.7%

O=C(Nc1ncc(Cc2cc(C(F)(F)F)ccc2Cl)s1)c1cccs1
growth [1]: 16.1% | growth [2]: 55.7% | growth [3]: 68.6% | growth [10]: 63.4% | growth [5]: 69.2% | growth [6]: 52.7% | growth [7]: 50.5% | growth [8]: 71%

O=C(/C=C/C12c3ccccc3C(c3ccccc31)C1C(=O)NC(=O)C12)c1ccc(Br)cc1 (stereo not drawn)
growth [1]: 14.4% | growth [2]: -10.7% (active) | growth [3]: 19.6% | growth [10]: 63.9% | growth [5]: 72.5% | growth [6]: 48% | growth [7]: 13% | growth [8]: 45.2% | growth [9]: 45.1%

CN(C)S(=O)(=O)Oc1ccc(-c2sc3cc(OS(=O)(=O)N(C)C)ccc3c2C(=O)c2ccc(OCCN3CCCCC3)cc2)cc1
growth [1]: -20.2% (active) | growth [2]: 38.1% | growth [3]: 43.8% | growth [4]: 78.4% | growth [5]: 62.4% | growth [6]: 81% | growth [7]: 69.3% | growth [8]: 59.7% | growth [9]: 72.3%

CN(CCCNC(=O)Cc1ccc2ccc3cccc4ccc1c2c34)CCCNc1cc(-c2ccc3ccccc3c2)nc2ccccc12
growth [1]: -70.8% (active) | growth [2]: -47% (active) | growth [3]: -25.3% (active) | growth [10]: -83% (active) | growth [5]: -85.6% (active) | growth [6]: -19.4% (active) | growth [7]: -81.5% (active) | growth [8]: -32% (active) | growth [9]: -77.7% (active)

S=c1[nH]c(=S)c2c(-c3ccccc3)c(-c3ccccc3)oc2[nH]1
growth [1]: 94.2% | growth [2]: 107% | growth [3]: 110% | growth [10]: 95.2% | growth [5]: 103% | growth [6]: 99.6% | growth [7]: 105% | growth [8]: 104% | growth [9]: 103%

CCOC(=O)C1=C(C)/C(=C\c2[nH]c(C)c(C(=O)OCC)c2C)N=C1C
growth [1]: 11.9% | growth [2]: 62.9% | growth [3]: 61.5% | growth [4]: 97.8% | growth [5]: 84.4% | growth [6]: 97% | growth [8]: 103%

Cc1ccc(N2C(=O)CCC2=O)cc1
growth [1]: 104% | growth [2]: 103% | growth [3]: 108% | growth [10]: 103% | growth [5]: 99.7% | growth [6]: 113% | growth [7]: 102% | growth [8]: 99.4% | growth [9]: 98.5%

CC(=O)c1ccc(Nc2nccc(-c3ccc4ccccc4c3)n2)cc1
growth [1]: 42.6% | growth [2]: 90% | growth [3]: 96.6% | growth [10]: 105% | growth [5]: 99.3% | growth [6]: 86.3% | growth [7]: 99.3% | growth [8]: 86.2% | growth [9]: 84%

C#CC#CC#CC#CC#CC#CC#CC#CC[C@@H]1OC[C@@H](COC(=O)O[C@@H](C(=O)O[C@H]2C[C@@]3(O)[C@@H](OC(=O)c4ccccc4)[C@@H]4[C@]5(OC(C)=O)CO[C@@H]5C[C@H](O)[C@@]4(C)C(=O)[C@H](OC(C)=O)C(=C2C)C3(C)C)[C@@H](NC(=O)c2ccccc2)c2ccccc2)O1
growth [1]: 3.63% (active) | growth [2]: 5.29% (active) | growth [3]: 94.7% | growth [10]: 83.9% | growth [5]: 98.6% | growth [6]: 19.3% | growth [7]: 100% | growth [8]: 94.1% | growth [9]: 62.5%

CCN1CCN(CCNc2nccc(-c3c(-c4ccc(F)c(OC)c4)nc4sccn34)n2)S1(=O)=O
growth [1]: 45.3% | growth [2]: 68.7% | growth [3]: 77.2% | growth [10]: 92% | growth [5]: 87.5% | growth [6]: 74.4% | growth [7]: 85.5% | growth [8]: 77.7% | growth [9]: 103%

CC1(C)N=C(N)N=C(N)N1c1ccc(CCCCc2ccccc2)c(Cl)c1
growth [1]: -8.35% (active) | growth [2]: 4.29% (active) | growth [3]: 26.1% | growth [10]: 20.6% | growth [5]: 38.1% | growth [6]: -24.4% (active) | growth [7]: -10.6% (active) | growth [8]: 36.4% | growth [9]: 54.8%

CC1(C)CC[C@]2(C(=O)N[C@H](CO)Cc3ccccc3)CC[C@]3(C)C(=CC[C@@H]4[C@@]5(C)CCCNC(C)(C)[C@@H]5CC[C@]43C)[C@@H]2C1
growth [1]: -5.95% (active) | growth [2]: 36% | growth [3]: 97% | growth [10]: 87.7% | growth [5]: 100% | growth [6]: 65.1% | growth [7]: 97.3% | growth [8]: 85.6% | growth [9]: 85.6%

C=CCN1C(=O)c2cccc3c(N4CCOCC4)ccc(c23)C1=O
growth [1]: -9.38% (active) | growth [2]: -25.8% (active) | growth [3]: 20.7% | growth [10]: 14.4% | growth [5]: 13.9% | growth [6]: -14.5% (active) | growth [7]: -66.4% (active) | growth [8]: 4.58% (active) | growth [9]: 6.06% (active)

CCN(CC)CCCOc1ccc2ncnc(Nc3ccc(Oc4cccc(C(F)(F)F)c4)c(Cl)c3)c2c1
growth [1]: -3.44% (active) | growth [2]: -29.8% (active) | growth [3]: 16.9% | growth [10]: 7.23% (active) | growth [5]: 13.4% | growth [6]: -52.6% (active) | growth [7]: -34.8% (active) | growth [8]: -32.8% (active) | growth [9]: 2.21% (active)

Cc1cn(-c2cc(NC(=O)c3cncc(C#Cc4c(N)ncc5ccc(F)cc45)c3)cc(C(F)(F)F)c2)cn1
growth [1]: 51.4% | growth [2]: 55.1% | growth [3]: 65.2% | growth [4]: 46.2% | growth [5]: 87.6% | growth [6]: 32.9% | growth [7]: 84.5% | growth [8]: 54.6% | growth [9]: 79.1%

O=C(O)c1cn(C2CC2)c2cc(N3CCN(C(=O)Nc4nc(-c5ccc(Br)cc5)cs4)CC3)c(F)cc2c1=O
growth [1]: 21.5% | growth [2]: -9.26% (active) | growth [3]: 10% | growth [4]: 32.5% | growth [5]: 0.843% (active) | growth [6]: 28.8% | growth [7]: 8.58% (active) | growth [8]: 3.4% (active) | growth [9]: 69.4%

Fc1cc(Nc2ccc3c(OCCCN4CCOCC4)cccc3n2)ccc1Cl
growth [1]: 10.7% | growth [2]: 4.49% (active) | growth [3]: 73.5% | growth [10]: 53.1% | growth [5]: 67.7% | growth [6]: 36.2% | growth [8]: 40.1% | growth [9]: 48.5%

CC1=CCC(OC(=O)C(C)(C)CC(O)(C(C)O)C(O)C2(C)C=CC(Cc3ccc(C(C)C)cc3)(C(C)C)CC2)(C(C)C)CC1 (stereo not drawn)
growth [1]: 99% | growth [2]: 108% | growth [3]: 104% | growth [10]: 102% | growth [5]: 107% | growth [6]: 95.5% | growth [7]: 102% | growth [8]: 101% | growth [9]: 98.2%
